Compounds with a hit are over-represented: about 0.45% of the library has one in this group of screens.
TcdB inh: inhibitors of Clostridioides difficile toxin B glycohydrolase | P18177 | TcdB glycohydrolase enzymatic assay, plate reader | inhibition, % at 9.99 µM | 350,000 compounds, 0.24% hits; in the data active = inhibition above about 10%
Y pestis TopoI: blocks Yersinia pestis topoisomerase I activity. 360,000 compounds, 0.064% hits. AID 504884. Y. pestis Topo-I cleavage product accumulation, plate reader. activity, % at 10 µM; in the data active = activity above about 50%, passing the limit was not always enough
BioA inh: inhibitors of Mycobacterium tuberculosis BioA enzyme; AID 602481; inhibition, % at 9.99 µM; purified M. tuberculosis BioA enzyme, plate reader; 360,000 compounds, 0.096% hits; in the data active = inhibition above about 40%
FadD28 FP inh: blocks FadD28 binding to the bisubstrate probe. fluorescence polarization. inhibition, % at 12.5 µM. AID 588549. 360,000 compounds, 0.22% hits; in the data active = inhibition above about 8.5%, passing the limit was not always enough
Hits are given with their value; n = inactive; x = no result shown; ! = not confirmed by another sample.

SMILES	TcdB inh	Y pestis TopoI	BioA inh	FadD28 FP inh
CCOc1ccc(S(=O)(=O)NCc2ccccc2)cc1C(N)=O	n	n	x	n
O=C1/C(=C/c2cccnc2)SC(=NCc2ccccc2)N1Cc1ccccc1	10	n	x	n
Cc1noc(C)c1S(=O)(=O)N(C)C[C@@H]1Oc2c(NS(=O)(=O)c3ccccc3)cccc2C(=O)N([C@H](C)CO)C[C@@H]1C	n	x	n	x
Cc1[nH]c2ccccc2c1/C=N/NC(=O)c1cccc(S(=O)(=O)Nc2ccccc2Cl)c1	x	n	n	n
O=C(c1ccccc1F)N1CCN(c2ccc([N+](=O)[O-])c3cccnc23)CC1	12	n	x	n
Cc1ccc(/C=C2/SC(=S)N(C3CCCCC3)C2=O)o1	n	n	n	n
CC1CCN(CCCn2c(=S)[nH]c3c(sc4ccccc43)c2=O)CC1	11	n	n	n
Cc1noc(NS(=O)(=O)c2ccc(N/C=C\C(=O)c3cccc4ccccc34)cc2)c1C	n	n	n	23.7
CN(c1ccccc1)S(=O)(=O)c1ccc(NC(=O)CC(=O)c2ccccc2)cc1	n	n	x	24.8
O=C(Nc1cc(Cl)cc(Cl)c1)c1ccno1	n	n	n	n
COc1cc(/C=C2/C(=O)c3cccc([N+](=O)[O-])c3C2=O)c(Br)cc1O	x	n	x	10
Cc1noc(NS(=O)(=O)c2ccc(NC(=O)/C=C/c3ccc(Br)cc3)cc2)c1C	n	n	n	9.7
O=C(Nc1ccc(N2CCOCC2)c(Cl)c1)c1ccc2c(c1)OCCO2	21	n	n	n
COc1cccc(NCc2cc(=O)oc3cc(-c4ccccc4)c(O)cc23)c1	x	n	x	24.2
Nc1ccc(Sc2ccc(N)cc2)cc1	13	n	n	n
S=C(c1cn(Cc2ccccc2)c2ccccc12)N1CCOCC1	17	n	x	n
Cc1ccc(CNC(=O)[C@H](Cc2ccccc2)NC(=O)c2ccco2)cc1	n	n	n	n
CN(C)[C@@H]1C(=O)C(C(N)=O)=C(O)[C@@]2(O)C(=O)C3=C(O)c4c(O)cccc4[C@@](C)(O)C3[C@H](O)C12 (some centres not stated)	n	n	n	31!
Cc1ccc(/C=C2/SC(=O)NC2=S)o1	x	n	n	15.7
CC(C)CC(=O)Nc1ccc(S(=O)(=O)N2CC3CC(C2)c2cccc(=O)n2C3)cc1 (configuration not stated)	n	n	n	n
Oc1ccccc1-c1cnc2cccnn12	46.6	n	n	n
CC(=O)N1[C@H](CO)[C@@H]2c3ccccc3N(S(=O)(=O)c3ccccc3C)C[C@@H]21	n	x	n	x
CC(C)C1(c2ccsc2)NC(=O)NC1=O (configuration not stated)	n	n	x	n
O=C(Nc1ccc(C(=O)O)cc1)/C(=C\c1ccco1)NC(=O)c1ccc(Br)cc1	n	n	n	n
CC1C(c2ccc3c(c2)OCO3)c2cc3c(cc2OC1N1CCOCC1)OCO3 (configuration not stated)	11	n	x	n
SMILES	TcdB inh	Y pestis TopoI	BioA inh	FadD28 FP inh
CCc1ccc(OCc2n[nH]c(=S)n2C(C)CCCC(C)C)cc1 (configuration not stated)	n	63.2	x	n
O=C(C[C@H]1CC[C@@H]2[C@H](COC[C@@H](O)CN2CCC(F)(F)F)O1)NCc1ccc(Oc2ccccc2)cc1	n	x	n	x
CCOc1ccccc1NC(=O)c1c(NC(=O)CCC(=O)O)sc2c1CCCCC2	n	n	x	n
Cc1ccc(S(=O)(=O)N(C)C[C@@H]2Oc3ccc(NS(C)(=O)=O)cc3C(=O)N([C@@H](C)CO)C[C@H]2C)cc1	n	x	n	x
C[C@@H]1CCCCO[C@@H](CN(C)CC2CCCCC2)[C@H](C)CN([C@@H](C)CO)C(=O)c2cc(NC(=O)Nc3ccc(F)cc3)ccc2O1	n	x	n	x
C/C(=N\Nc1ccc([N+](=O)[O-])cc1)c1cccc(N)c1	15.2	n	n	n
COc1cccc(/C=C(/C(=O)OCC(N)=O)c2ccccc2)c1	n	n	x	n
O=c1[nH]c(/C=C\c2cccs2)nc(O)c1[N+](=O)[O-]	n	n	n	n
Cc1cc(C(=O)N2CCN(Cc3ccccc3)CC2)ccc1[N+](=O)[O-]	12	n	n	n
CCC(=O)Nc1cccc(-n2nnnc2SCC(=O)NCc2ccco2)c1	n	n	n	n
O=C(Nc1cc([N+](=O)[O-])ccc1O)c1ccc2c(c1)C(=O)N(Cc1ccco1)C2=O	n	n	n	12
O=C(NNC(=S)NCc1ccccc1)c1cccnc1	n	n	n	n
O=C1/C(=C\c2ccco2)SC(=S)N1Cc1ccccc1	x	n	n	n
CSc1ccc(-c2nc3cnccn3c2Nc2ccc3c(c2)OCO3)cc1	x	n	61	n
N#C/C(=C\c1cccs1)c1nc2ccccc2[nH]1	x	n	n	n
O=C([C@@H]1[C@@H](CO)[C@@H]2Cn3c(ccc(-c4ccncc4)c3=O)[C@@H]2N1CCC(F)(F)F)N1CCCCC1	n	x	n	x
Cc1ccc(-c2csc(NC(=O)/C=C/c3ccco3)c2C(=O)O)cc1	15	n	n	n
COc1ccc(S(=O)(=O)N[C@H]2C=C[C@@H](CC(=O)O)O[C@H]2CO)cc1	n	x	n	x
COc1cccc(S(=O)(=O)Nc2ccc3c(c2)[C@H]2C[C@@H](CC(=O)N(C)C)O[C@H](CO)[C@H]2O3)c1	n	x	n	x
Nc1ccc(S(=O)(=O)Nc2nccs2)cc1N=Nc1ccccc1[N+](=O)[O-]	n	n	x	11.6
Cc1noc(NS(=O)(=O)c2ccc(NC(=O)/C=C/c3ccc(C(C)C)cc3)cc2)c1C	n	n	n	25.9
Cc1cccc(NC(=O)CN2C(=O)S/C(=C\c3ccc(-c4cccc(C(=O)O)c4C)o3)C2=O)c1	n	x	x	x
COc1cc(NC(=O)CSc2nc3[nH]ncc3c(=O)n2-c2ccccc2C)cc(OC)c1OC	18	n	x	n
CCc1ccc(OCc2n[nH]c(=S)n2Cc2ccccc2)cc1	n	n	n	n
COC1C(OC(=O)c2ccc(C)[nH]2)C(O)C(Oc2ccc3c(O)c(NC(=O)c4ccc(O)c(CC=C(C)C)c4)c(=O)oc3c2Cl)OC1(C)C (configuration not stated)	n	n	n	20
SMILES	TcdB inh	Y pestis TopoI	BioA inh	FadD28 FP inh
Cc1ccc(S(=O)(=O)/N=C2/NC(=O)/C(=C\c3ccco3)S2)cc1	x	n	n	12
C/C(=N\Nc1ccc([N+](=O)[O-])cc1)c1ccc(O)cc1	n	n	x	n
O=C(O)c1ccc(-n2nnc3ccccc32)c([N+](=O)[O-])c1	14	n	n	n
CCCC(=O)Nc1sc2c(c1C(=O)Nc1ccccn1)CCCC2	12.0	n	n	n
CCN1CCN(Cc2ccc(NC(=O)c3cc(NC(=O)c4cc(-c5ccc(OC)cc5)n[nH]4)cc(OC)c3)cc2C(F)(F)F)CC1	n	n	n	67
N#CCCN(CCC#N)C(=O)C1c2ccccc2Oc2ccccc21	n	n	n	11
O=c1[nH]c(CSc2nnc(Cc3ccccc3)o2)nc2ccccc12	19	n	n	n
Clc1ccc(COn2c(-c3ccccc3)nc3ccccc32)cc1	x	59	n	n
O=c1[nH]c2ccc(S(=O)(=O)N3CCCCC3)cc2o1	n	n	n	n

Compound activity as filed in PubChem.
